Shown are actives, neighbours in structure and some others; about 12% of the full set was active somewhere.
Shiga toxin inh: inhibitors of Shiga toxin in Vero cells; Vero cells, Shiga toxin protein synthesis inhibition reporter; inhibition, % at 38.7 µM; actives 9.2% (n = 290,000); AID 2315; in the data active = inhibition mostly above about 28%, no sharp cut-off; inactive = mostly below about 43%; note: 0% is about no effect
SARS PLpro yeast: inhibitors of SARS-CoV papain-like protease in yeast | S. cerevisiae expressing SARS-CoV PLpro, growth rescue | Potency, µM (highest dose often 32.9 µM), for inactives: at the top dose activity, positive = growth rescue, most hits filed as activators | actives 0.19% (n = 330,000); note: potency is the fitted concentration of half-maximal effect; 0% is about no effect; nearly all actives have a fitted effect of over 55% in size
CHX counter: affects cycloheximide protein synthesis inhibition readout, counter-screen. max response, %. actives 12% (n = 300,000). cell reporter, cycloheximide protein synthesis inhibition counterscreen; in the data active = max response mostly above about 13%, no sharp cut-off; inactive = mostly below about 14%; note: read at 38.3 µM for the half of the compounds with a filed dose; 0% is about no effect
NS1 inh: inhibitors of influenza NS1 protein function; Potency, µM (top dose mostly 46.1 µM), for inactives: top-dose activity, positive = more growth; actives 0.4% (n = 270,000); AID 2326; note: potency is the fitted concentration of half-maximal effect; actives are rising curves; nearly all actives have a fitted effect of over 50% in size
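S. cerevisiae expressing influenza A NS1, grown in glucose, washed, then diluted 1:100 into pH 6.0 -URA galactose medium with 23 nl compound. Growth recovery read as OD600; NS1-free strain serves as control.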
The depositor's hits bear a star; u = inconclusive; x = no result given. Unless noted, calls come from the whole dose curve.

SMILES	Shiga toxin inh	SARS PLpro yeast	CHX counter	NS1 inh
O=C(COC(=O)c1cc(C(F)(F)F)cc(C(F)(F)F)c1)NCc1ccc(Cl)cc1	-3.8	10.1%	-3.2	-4.6%
Nc1ccc(-c2cn3cccnc3n2)cc1	75.7	-0.2%	17.4*	4.3%
COc1cccc(N/C=C/C(=O)c2ccc(C)cc2)c1	62.6*	-5.7%	20.7*	-47.8%
CC(=O)c1cc2c(cc1NC(=O)Cc1c(C)noc1C)OCO2	x	7.1%	x	x
C/C(=N/NC(=O)c1ccoc1C)c1ccc(NC(=O)c2ccncc2)cc1	104.2*	-0.8%	63.3*	-2.0%
COc1cc(OC)cc(C(=O)Nc2ccc3c(c2)CCCN3C(=O)c2cccs2)c1	0.5	-1.5%	-1.6	-15.5%
C/C(=N\NC(=O)COc1cccc2ccccc12)c1cccs1	-4.1	0.5%	-3.1	-4.2%
O=C(O)c1ccc(/C=N/Nc2nnnn2-c2ccccc2)cc1	2.1	-6.4%	-2.2	9.1%
Cc1ccsc1/C=C/C(=O)O	7.7	3.0%	1.0	x
O=C(/C=C/c1c(F)cccc1Cl)Nc1ccncc1	95.5*	-38.8%	61.5*	-28.3%
CCn1c(=O)ccc2cc([N+](=O)[O-])ccc21	26.3	0.5%	-0.8	1.8%
CC(NC(=O)c1ccc(C(C)(C)C)cc1)C(=O)O (configuration not stated)	3.6	2.0%	-2.2	1.1%
CC(C)(C#CCN1CCCCC1)OCCOC(c1ccccc1)c1ccccc1	16.6	22.5%	6.2	-1.7%
O=S(=O)(c1cccc(-c2csc(-c3cccnc3)n2)c1)N1CCOCC1	22.4	-2.7%	1.7	-7.3%
COC(=O)C1CCN(C(=O)CN(C)Cc2ccc(C(C)(C)C)cc2)CC1	4.0	1.3%	-3.3	1.6%
Cc1ccc2c(c1)C(=O)CCN2	3.1	10.5%	-1.9	0.4%
Nc1cc(Cl)ccc1N1CCCC1	-4.6	-2.2%	-6.1	x
O=C(CSc1nnc2c3c4c(sc3ncn12)CCCC4)NCc1ccco1	-6.7	-2.2%	-0.7	-4.9%
Cc1cc(C)c(NC(=O)CN(C)C(C)C(=O)N2CCc3ccccc32)c(C)c1 (configuration not stated)	x	1.6%	x	x
CCOC(=O)N1CCC(=NNc2nc(C)cc(=O)[nH]2)CC1	41.9*	2.3%	2.1	x
Nc1ccc(C(=O)OCc2nc3ccccc3s2)cc1	87.1*	-10.7%	56.2*	x
O=c1c(=NNc2ccccc2Cl)c(=O)c2ccccc12	83.3*	-2.1%	40.5*	-0.3%
COc1ccc(-c2csc(NC(=O)COC(=O)C3=COCCO3)n2)cc1	52.6	3.4%	33.1*	x
C=CCN(CC=C)C(=O)c1cccc(S(=O)(=O)N2c3ccccc3CC2C)c1 (configuration not stated)	-6.9	-1.1%	-1.4	7.2%
CCN(c1ccccc1)S(=O)(=O)c1ccc(C(=O)NCC2(N(C)C)CCCCC2)cc1	x	-1.1%	x	x
SMILES	Shiga toxin inh	SARS PLpro yeast	CHX counter	NS1 inh
CCOc1ccc(OCCOc2ncnc3ccccc23)cc1	68.1	1.7%	41.4*	0.3%
COc1cc(/C=C(\C#N)c2nc3ccccc3[nH]2)ccc1OC(=O)c1ccco1	42.9*	-12.8%	47.8*	-3.4%
CC(=O)Nc1cc(NC(C)=O)ncn1	-8.4	1.4%	-2.7	2.4%
O=C(Cc1ccc(Cl)cc1)Nc1nc2ccccc2[nH]1	6.7	-6.7%	-1.0	0.8%
O=C(COC(=O)CC1CC2CCC1C2)NC(=O)NCc1ccco1 (configuration not stated)	12.7	-28.6%	5.5	-17.5%
O=C(Nc1ccc(N2CCCCC2)cc1)c1ccc([N+](=O)[O-])o1	103.9*	-5.0%	35.0*	-31.9%
Oc1ccc(/C=N/NC(=S)N2CCOCC2)cc1	59.1	-1.5%	29.6*	0.1%
COc1cccc(CN2CCN(Cc3cccc4c3OCO4)CC2CCO)c1 (configuration not stated)	46.8	-0.4%	19.5*	0.0%
COc1cccc(/C=C(\C#N)c2nc3ccc(C)cc3[nH]2)c1OCC(=O)O	40.2*	3.8%	26.6*	u
Cc1cccc(NS(=O)(=O)c2c(C(=O)N3CCOCC3)c(C)n(C)c2C)c1C	18.2	-4.4%	-0.3	-6.8%
O=C(Nc1cccc(F)c1)/C(=C/c1ccco1)NC(=O)c1ccco1	25.5	-6.1%	20.3*	9.0%
Cc1ccccc1NC(=S)NCCc1ccccc1	16.4	-8.3%	14.7*	x
COc1ccc(/C=N/NC(=O)c2cnccn2)c(OC)c1OC	16.5	0.4%	19.6	4.5%
N/C(=N\OC(=O)COc1ccc2ccccc2c1Br)c1ccccn1	119.0*	-1.1%	55.8*	-1.7%
COc1ccc(N2C(=O)CCC(C(=O)O)C2c2ccccc2OC)cc1 (configuration not stated)	-4.2	3.5%	-1.3	-6.3%
Cc1cc(C)n(-c2nncc(-c3ccccc3)n2)n1	70.7	u	26.0*	-10.5%
Cc1nnc(-c2ccc(N3CCCCCC3)c([N+](=O)[O-])c2)o1	50.3*	-0.1%	14.8*	-6.1%
COc1ccc(-c2coc3cc(O)ccc3c2=O)cc1OC	33.9	1.4%	33.8*	-8.0%
O=C(Nc1ccc(Cl)cc1)Nc1ccccn1	102.9*	-7.5%	40.8*	-5.9%
COc1nccnc1NS(=O)(=O)c1ccc(N/C=C2\CCCCC2=O)cc1	-3.5	2.0%	-1.2	x
CS(=O)(=O)N1CCN(c2ccc(NC(=O)c3ccc([N+](=O)[O-])o3)cc2)CC1	52.9*	3.5%	30.2*	x
CCCCCOC(=O)NCC(O)c1ccccc1 (configuration not stated)	85.9*	6.6%	67.8*	4.6%
COc1cccc(NC(=O)c2ccc3nc(C)sc3c2)c1	60.2*	-15.7%	37.8*	-40.4%
CCc1cc(/C(Cc2ccccn2)=N\Nc2ccccc2)c(O)cc1O	27.9	-0.5%	1.8	7.2%
CC(=O)Nc1cccc(C(=O)NC(C)c2ccc(S(N)(=O)=O)cc2)c1 (configuration not stated)	-7.3	15.7%	2.1	3.5%
SMILES	Shiga toxin inh	SARS PLpro yeast	CHX counter	NS1 inh
CC(C)(C)c1ccc(C(=O)NNC(=O)c2cccc(Br)c2)cc1	26.8	7.6%	15.8*	5.3%
Cn1cnc2c1c(=O)n(Cc1cccc(Cl)c1)c(=O)n2C	-8.4	0.2%	-8.1	-1.6%
CCN(C(=O)CSc1nnc(-c2ccc(OC)cc2)n1C(C)C)C1CCS(=O)(=O)C1 (configuration not stated)	x	2.3%	x	x
O=C1c2cccc3cccc(c23)C(=O)N1CC1CCN(S(=O)(=O)c2ccc(F)cc2)CC1	-8.9	7.8%	-3.0	16.7%
Cc1ccccc1CSc1nsc(N)n1	25.7	-7.0%	12.8	-93.8%
O=C(CCc1ccc(S(=O)(=O)NC2CCCCC2)cc1)NCc1cccnc1	31.4	0.9%	15.0*	1.4%
Cc1ccc(SCC(=O)NC2CCS(=O)(=O)C2)cc1 (configuration not stated)	13.7	-0.1%	-4.6	u
COc1ccc(Nc2nc3ccc(OC)cc3s2)cc1	82.1*	-1.0%	43.7*	x
O=C(/C=C/Nc1cccc(C(F)(F)F)c1)c1ccc(Oc2ncccn2)cc1	86.6*	-25.8%	47.3*	-0.3%

Source: PubChem
